Screening data: PubChem BioAssay, several laboratories
Sampled rows, rich in hits. Any-hit rate of the full collection: about 6.6%.
Mtb FBA inh – inhibits M. tuberculosis FBA enzyme; 360,000 tested, 2.3% active; AID 588726; P9WQA3; inhibition, % at 1 µM; purified M. tuberculosis FBA, fluorescence read-out; in the data active = inhibition above about 27%;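 also: 0% = vehicle and 100% = reference inhibitor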
Target sequence (P9WQA3 whole entry, looked up): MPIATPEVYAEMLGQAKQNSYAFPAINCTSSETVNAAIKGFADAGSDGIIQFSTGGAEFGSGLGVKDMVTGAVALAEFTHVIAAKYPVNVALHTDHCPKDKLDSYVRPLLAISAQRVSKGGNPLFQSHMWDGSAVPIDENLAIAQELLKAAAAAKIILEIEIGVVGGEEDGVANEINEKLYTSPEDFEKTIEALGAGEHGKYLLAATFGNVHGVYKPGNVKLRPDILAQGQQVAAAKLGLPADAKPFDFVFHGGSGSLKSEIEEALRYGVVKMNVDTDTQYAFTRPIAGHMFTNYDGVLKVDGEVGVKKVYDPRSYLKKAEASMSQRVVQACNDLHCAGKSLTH
GDH-TPI counter – inhibits GDH-TPI coupling enzymes, artifact for Mtb FBA screen | 360,000 tested, 1.2% active | AID 588335 | GDH-TPI coupled enzyme counterscreen, NADH absorbance | inhibition, % at 4.8 µM; in the data active = inhibition above about 30%;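 also: 0% = DMSO wells and 100% = wells lacking the enzyme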
BoNT A protease – BoNT A light chain protease inhibition; multiplex microsphere protease substrate cleavage, flow cytometry; inhibition, % at 10 µM; 360,000 tested, 0.17% active; AID 588499; also: plate controls were buffer without enzyme for full effect and enzyme alone for no effect
Anthrax LF prot – inhibitors of Bacillus anthracis lethal factor protease; inhibition, % at 10 µM; multiplex microsphere protease cleavage assay, LF; 360,000 tested, 0.12% active; P15917; AID 588501; also: plate controls were buffer without enzyme for full effect and enzyme alone for no effect
Bead autofluor – counter-screen for toxin protease inhibitors: compound fluorescence; 360,000 tested, 3.1% active; fluorescence intensity (concentration not given with the values); compound autofluorescence counterscreen, microsphere flow cytometry; stronger effect = higher value; in the data active = fluorescence intensity above about 16000; inconclusive = no clear call, values can overlap the other calls
BoNT-F LC inh – BoNT F light chain protease inhibition. 360,000 tested, 0.22% active. Multiplex microsphere protease cleavage assay, flow cytometry. inhibition, % at 10 µM; in the data active = inhibition above about 35%, passing the limit was not always enough; inconclusive = no clear call, values can overlap the other calls; also: plate controls were buffer without enzyme for full effect and enzyme alone for no effect
Starred values were filed as active, the others as inactive; ? = inconclusive; . = no result shown; + = active, no number. Rule as the data show it, unless noted: active = inhibition above about 30%; inconclusive = no clear call, values can overlap the other calls; inactive = below that.

SMILES	Mtb FBA inh	GDH-TPI counter	BoNT A protease	Anthrax LF prot	Bead autofluor	BoNT-F LC inh
COc1cc(/C=N/N=C/c2cc(OC)c(O)c(OC)c2)cc(OC)c1O	-4	35*	0	-2	2103	-4
COCCNc1nc(NCc2cccc(OC)c2)c2sc(-c3ccccc3)cc2n1	4	1	1	-3	4245	-14
NNC(=O)CS(=O)(=O)c1ccc(Cl)cc1	-1	0	?	-9	4581	?
Cc1ccc(CNC(=O)C(C)OC(=O)c2ccco2)cc1 (stereo unspecified)	-1	5	?	0	22466*	4
CCCNS(=O)(=O)c1ccc(NC(=O)c2cccnc2)cc1	0	-4	0	0	20443*	1
CCOC(=O)C(/C=C(\C#N)C(=O)OCC)=C(/N)N1CCN(c2ccc(OC)cc2)CC1	-1	57*	-1	-1	2518	-6
O=[N+]([O-])c1cc(/C=N/NC(=S)Nc2ccccc2Cl)ccc1Cl	-1	33*	-1	0	4822	-10
CN1CCCN(c2cc(-c3ccc4ccccc4c3)nc3ccnn23)CC1	10	14	7	-145	1174	-151
Cc1ncc(CN2CCCC(CCC(=O)NCc3ccc(F)c(F)c3)C2)s1 (stereo unspecified)	2	1	1	1	2613	6
O=S(=O)(c1ccc(Br)s1)n1cccn1	-5	-16	?	-1	20761*	1
CCCCNC(=O)NC12CC3CC(CC(C3)C1)C2	4	-3	-1	0	2272	-4
CCOc1ccc(N/C=C/C(=O)c2ccc3ccccc3c2)c([N+](=O)[O-])c1	1	4	0	-2	16459*	0
Cc1ccc(C(=O)OCC(=O)Nc2ccccc2)cc1NC(=O)c1ccco1	3	3	-1	-4	17209*	0
CC(=O)Nc1nonc1-c1nc2ccccc2n1Cc1ccccc1	2	4	0	2	3900	14
Fc1cccc(F)c1/C=C/c1ccc2ccccc2n1	1	16	0	-1	1937	-3
COc1ccc(-c2cc(C(=O)Nc3cc(S(=O)(=O)N4CCOCC4)ccc3N3CCOCC3)c3ccccc3n2)cc1	0	2	0	-4	4394	-4
O=C(CSc1nnc(-c2ccncc2)n1C1CCCCC1)Nc1cccc(O)c1	-1	5	0	-3	16523*	-2
COC(=O)C1=COC(OC2OC(CO)C(O)C(O)C2O)C2C(C)CC(=O)C12 (stereo unspecified)	-1	1	-1	7	5829	-4
CNC[C@H]1OCc2ccccc2-c2ccccc2C(=O)N([C@@H](C)CO)C[C@H]1C	3	6	-1	-2	3641	-13
CC(NC(=S)Nc1ccccc1C(F)(F)F)C1CC2CCC1C2 (stereo unspecified)	0	3	0	-10	3115	-6
COc1cccc(/C=N/Nc2ncnc3scc(-c4ccccc4)c23)c1O	5	32*	5	0	2750	-2
Cc1cc2nc3ccc(=[N+](C)C)cc-3sc2cc1N	-3	-16	61*	20	3584	-10
N#Cc1ccccc1S(=O)(=O)N1CCN(CC(O)COc2ccccc2F)CC1 (stereo unspecified)	22	-3	-1	-1	3902	6
CN1CCN(C(=S)c2ccc(-c3cccc([N+](=O)[O-])c3)o2)CC1	-3	14	7	4	3595	?
Nc1ccc2c(c1)oc1ccccc12	57*	13	1	0	22331*	1
SMILES	Mtb FBA inh	GDH-TPI counter	BoNT A protease	Anthrax LF prot	Bead autofluor	BoNT-F LC inh
O=C(c1ccccc1F)N(Cc1cccs1)C1CCS(=O)(=O)C1 (stereo unspecified)	3	6	0	0	6039	4
CC(C)(C)C(=O)Nc1nnc(CSCc2ccccc2F)s1	-1	5	1	-2	19760*	1
Cc1ccc(C)c(NC(=O)c2cnc3n(c2=O)CCS3)c1	3	2	-2	0	3170	-17
CN(C)c1ccc(/C=[N+](\[O-])C2N(c3ccccc3)C(=S)SC2(C)C)cc1 (stereo unspecified)	-3	33*	1	-2	2487	0
Cc1ccsc1C(=O)NC(C)c1ccc2c(c1)OCO2 (stereo unspecified)	1	-8	0	-1	22863*	-3
CC(CN1CCOCC1)OC(=O)c1cccc(Cl)c1 (stereo unspecified)	1	3	-1	8	3709	30
Cc1ccc(Nc2nc(N)nc(CN3CCN(Cc4ccc5c(c4)OCO5)CC3)n2)cc1C	-1	1	-1	-5	5201	2
O=C1COc2ccc(-c3csc(=Nc4ccc(OC(F)F)cc4)n3CC3CCCO3)cc2N1 (stereo unspecified)	2	-1	4	-11	18135*	4
